Data: PubChem BioAssay AID1159580 (chemical genetic matrix, 2015)
“And” between values parts separate entries of the source, which are not always exact repeats. Equal entries are not always repeated. The whole screen tested about 5,500 compounds, of which about 2,000 (36%) were called active. Another 18% or so got no clear call; they are omitted. No stated cut-off is given here; in the data, active means normalized growth mostly below about 0.91 (no sharp cut-off); inconclusive means no clear call, values can overlap the other calls; inactive means mostly above about 0.92. The list shows a part of the results.

Assay: chemical genetic growth profiling, strain panel (AID 1159580);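 further: tested at 20 µM; growth read once vehicle control cultures reached saturation at 30 °C; 1 = growth at the plate median or of vehicle wells; lower values mean less growth of the strain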
Conditions: growth OD

Measured: normalized growth

NC1(C(=O)O)CC1
inactive: S. cerevisiae deletion strains, locus YJR075W, strain HOC1, hits give low values 0.985 | S. cerevisiae deletion strains, locus YKL009W, strain mrt4, hits give low values 1.03 | S. cerevisiae deletion strains, locus YKL068W, hits give low values 1.01 | S. cerevisiae deletion strains, locus YKL085W, strain MDH1 (second series), hits give low values 1.04 | S. cerevisiae deletion strains, locus YKL085W, strain MDH1, hits give low values 1.04 | S. cerevisiae deletion strains, locus YKL160W, strain elf1, hits give low values 1.04 | S. cerevisiae deletion strains, locus YKL190W, strain CNB1, hits give low values 1.01 | S. cerevisiae deletion strains, locus YKR001C, strain vps1, hits give low values 1.03 | S. cerevisiae deletion strains, locus YKR026C, strain gcn3, hits give low values 1.03 | S. cerevisiae deletion strains, locus YKR091W, strain srl3, hits give low values 1.03 | S. cerevisiae deletion strains, locus YLL001W, strain dnm1, hits give low values 1.01 | S. cerevisiae deletion strains, locus YLL026W, hits give low values 1.03 | S. cerevisiae deletion strains, locus YLL041C, strain sdh2, hits give low values 1.02 | S. cerevisiae deletion strains, locus YLR027C, strain aat2, hits give low values 1.02 | S. cerevisiae deletion strains, locus YLR039C, strain RIC1, hits give low values 1.04 | S. cerevisiae deletion strains, locus YLR058C, strain SHM2, hits give low values 1.01 | S. cerevisiae deletion strains, locus YLR102C, strain apc9, hits give low values 1.01 | S. cerevisiae deletion strains, locus YLR113W, strain HOG1, hits give low values 1.04 | S. cerevisiae deletion strains, locus YLR221C, strain rsa3, hits give low values 1 | S. cerevisiae deletion strains, locus YLR258W, strain gsy2, hits give low values 1.04 | S. cerevisiae deletion strains, locus YLR262C, strain YPT6 (second series), hits give low values 1.03 | S. cerevisiae deletion strains, locus YLR262C, strain YPT6, hits give low values 1.03 | S. cerevisiae deletion strains, locus YLR268W, strain sec22, hits give low values 1.02 | S. cerevisiae deletion strains, locus YLR320W, strain mms22, hits give low values 1.01 | S. cerevisiae deletion strains, locus YLR330W, strain CHS5, hits give low values 1.01 | S. cerevisiae deletion strains, locus YLR342W, strain FKS1 (second series), hits give low values 1.04 | S. cerevisiae deletion strains, locus YLR342W, strain FKS1, hits give low values 1.03 | S. cerevisiae deletion strains, locus YLR357W, strain rsc2, hits give low values 1.02 | S. cerevisiae deletion strains, locus YLR370C, strain arc18, hits give low values 1.05 | S. cerevisiae deletion strains, locus YLR371W, strain rom2, hits give low values 1.01 | S. cerevisiae deletion strains, locus YLR384C, strain iki3, hits give low values 1.01 | S. cerevisiae deletion strains, locus YLR418C, strain cdc73, hits give low values 1 | S. cerevisiae deletion strains, locus YML016C, strain PPZ1, hits give low values 1.01 | S. cerevisiae deletion strains, locus YML032C, strain rad52, hits give low values 1.04 | S. cerevisiae deletion strains, locus YML120C, strain ndi1, hits give low values 1.01 | S. cerevisiae deletion strains, locus YML124C, strain tub3, hits give low values 1.02 | S. cerevisiae deletion strains, locus YMR058W, strain fet3, hits give low values 1.03 | S. cerevisiae deletion strains, locus YMR078C, strain ctf18, hits give low values 1.03 | S. cerevisiae deletion strains, locus YMR125W, strain sto1, hits give low values 1.03 | S. cerevisiae deletion strains, locus YMR129W, hits give low values 1.02 | S. cerevisiae deletion strains, locus YMR205C, strain PFK2, hits give low values 1.03 | S. cerevisiae deletion strains, locus YMR223W, strain ubp8, hits give low values 1.03 | S. cerevisiae deletion strains, locus YMR231W, strain pep5, hits give low values 1.03 | S. cerevisiae deletion strains, locus YMR263W, strain SAP30, hits give low values 1.02 and 1 | S. cerevisiae deletion strains, locus YMR307W, strain GAS1, hits give low values 0.989 | S. cerevisiae deletion strains, locus YNL067W, strain RPL9B, hits give low values 1.02 | S. cerevisiae deletion strains, locus YNL071W, strain lat1, hits give low values 1.03 | S. cerevisiae deletion strains, locus YNL128W, strain TEP1, hits give low values 1.01 | S. cerevisiae deletion strains, locus YNL153C, strain GIM3, hits give low values 1.02 and 0.995 | S. cerevisiae deletion strains, locus YNL175C, strain NOP13, hits give low values 0.965 | S. cerevisiae deletion strains, locus YNL183C, strain NPR1, hits give low values 0.964 | S. cerevisiae deletion strains, locus YNL197C, strain WHI3, hits give low values 0.965 | S. cerevisiae deletion strains, locus YNL209W, strain ssb2, hits give low values 1.04 | S. cerevisiae deletion strains, locus YNL224C, strain SQS1, hits give low values 1.01 | S. cerevisiae deletion strains, locus YNL233W, strain BNI4, hits give low values 1 | S. cerevisiae deletion strains, locus YNL248C, strain rpa49, hits give low values 1.06 | S. cerevisiae deletion strains, locus YNL250W, strain rad50, hits give low values 1.03 | S. cerevisiae deletion strains, locus YNL271C, strain bni1, hits give low values 1.03 | S. cerevisiae deletion strains, locus YNL298W, strain CLA4, hits give low values 1.03 | S. cerevisiae deletion strains, locus YNL307C, strain MCK1, hits give low values 1.04 | S. cerevisiae deletion strains, locus YNL322C, strain KRE1 (second series), hits give low values 1.02 | S. cerevisiae deletion strains, locus YNL322C, strain KRE1, hits give low values 1.01 | S. cerevisiae deletion strains, locus YNR049C, strain mso1, hits give low values 1.01 | S. cerevisiae deletion strains, locus YNR052C, strain pop2, hits give low values 1.01 | S. cerevisiae deletion strains, locus YOL006C, strain TOP1, hits give low values 1.05 | S. cerevisiae deletion strains, locus YOL012C, strain htz1 0.791 | S. cerevisiae deletion strains, locus YOL147C, strain pex11, hits give low values 1 | S. cerevisiae deletion strains, locus YOR001W, strain rrp6, hits give low values 1.01 | S. cerevisiae deletion strains, locus YOR061W, strain CKA2, hits give low values 1.01 | S. cerevisiae deletion strains, locus YOR069W, strain VPS5, hits give low values 1 | S. cerevisiae deletion strains, locus YOR070C, strain gyp1, hits give low values 1.02 | S. cerevisiae deletion strains, locus YOR080W, strain dia2, hits give low values 1.02 | S. cerevisiae deletion strains, locus YOR083W, strain WHI5 (second series), hits give low values 0.956 | S. cerevisiae deletion strains, locus YOR083W, strain WHI5, hits give low values 1.04 | S. cerevisiae deletion strains, locus YOR106W, strain vam3, hits give low values 1.04 | S. cerevisiae deletion strains, locus YOR136W, strain idh2, hits give low values 1.02 | S. cerevisiae deletion strains, locus YOR144C, strain elg1, hits give low values 1.02 | S. cerevisiae deletion strains, locus YOR184W, strain ser1, hits give low values 1.05 | S. cerevisiae deletion strains, locus YOR231W, strain MKK1, hits give low values 1.03 | S. cerevisiae deletion strains, locus YOR265W, strain rbl2, hits give low values 1.03 | S. cerevisiae deletion strains, locus YOR270C, strain vph1, hits give low values 1.1 | S. cerevisiae deletion strains, locus YOR290C, strain snf2, hits give low values 1.06 | S. cerevisiae deletion strains, locus YOR316C, strain cot1, hits give low values 1.01 | S. cerevisiae deletion strains, locus YPL051W, strain arl3, hits give low values 1.04 | S. cerevisiae deletion strains, locus YPL055C, strain LGE1, hits give low values 1 | S. cerevisiae deletion strains, locus YPL078C, strain atp4, hits give low values 1.05 | S. cerevisiae deletion strains, locus YPL106C, strain sse1, hits give low values 1.03 | S. cerevisiae deletion strains, locus YPL240C, strain hsp82, hits give low values 1.02 | S. cerevisiae deletion strains, locus YPL241C, strain CIN2, hits give low values 0.999 and 0.995 | S. cerevisiae deletion strains, locus YPL256C, strain CLN2, hits give low values 1 | S. cerevisiae deletion strains, locus YPR119W, strain clb2, hits give low values 1 | S. cerevisiae deletion strains, locus YPR141C, strain kar3, hits give low values 1.02 | S. cerevisiae deletion strains, locus YPR163C, strain tif3, hits give low values 1.03 | S. cerevisiae deletion strains, locus YPR167C, strain met16, hits give low values 1.02 | S. cerevisiae deletion strains, strain wtn01, hits give low values 1.02 | S. cerevisiae strains, strain wild type, hits give low values 1.01
